# Compounds with a hit are over-represented: about 5.5% of the library has one in this group of screens.
# CBFb RUNX1 block: qHTS Assay for Compounds Blocking the Interaction Between CBF-beta and RUNX1 for the Treatment of Acute Myeloid Leukemia. Potency, µM (series often up to 59.8 µM), inactives show at the highest dose activity, negative = inhibition, usual class: inhibitors. Runt-related transcription factor 1 (Homo sapiens) + Core-binding factor subunit beta …. AlphaScreen CBFb-His/RUNX1-biotin binding, biochemical. 230,000 tested, under 10 active; note: % of control where 0% means no effect
#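 CBFb-His/RUNX1-biotin, 30 nM each, preincubated 20 min RT; compound 15 min RT; Ni + streptavidin beads 50 ng each, 90 min RT; AlphaScreen read.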
# Gal4-VP16 FLuc: VP16 counterscreen qHTS for inhibitors of ROR gamma transcriptional activity. Drosophila S2 Gal4-VP16 UAS-luciferase, luminescence, 20 h. Potency, µM (series often up to 53.6 µM), without a hit: top-dose activity, negative = inhibition, most hits filed as inhibitors. actives 3.5% (n = 310,000). AID 2546, 2010;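 note: Gal4-VP16 expression switched on by copper sulfate through the metallothionein promoter; potency is the fitted concentration of half-maximal effect; % is set by controls: 0 for no effect and ±100 for the full control effect; nearly all actives have a fitted effect of over 50% in size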
# RORg inh: qHTS for inhibitors of ROR gamma transcriptional activity; Drosophila S2 Gal4-RORgamma UAS-luciferase reporter, 20 h; actives 5.4% (n = 310,000); Potency, µM (highest dose often 53.6 µM), without a hit: top-dose activity change, negative = inhibition, hits mostly inhibitors; Nuclear receptor ROR-gamma (Mus musculus), P51450; note: potency is the fitted concentration of half-maximal effect; % is set by controls: 0 for no effect and ±100 for the full control effect; nearly all actives have a fitted effect of over 60% in size
#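 Luciferase reporter read in Schneider cells carrying Gal4-RORγ (mouse) and UAS-Photinus luciferase; cells given compound 1 h before 700 uM copper sulfate induction, then incubated 20 h at ambient temperature.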
# MBNL1-CUG inh: qHTS Assay for Inhibitors of MBNL1-poly(CUG) RNA binding; Muscleblind-like protein 1 (Homo sapiens), Q9NR56; TR-FRET MBNL1-His/biotin-(CUG)12 binding, 665/545 ratio; Potency, µM (top dose mostly 57.5 µM), for the others: at the top dose activity change, negative = inhibition, actives largely listed as inhibitors; actives 0.036% (n = 280,000); AID 2675, 2010; active = well fitted inhibition curve with a large enough effect in the signal ratio, with a control signal flat, not every such curve was filed as active; inconclusive = small, poorly fitted or top-dose-only effect, or effect the other way, or a change in a side signal; inactive = no such curve, though single readings can be large or run the other way; the % refers to the signal ratio; note: potency is the fitted concentration of half-maximal effect; % is set by controls: 0 for no effect and ±100 for the full control effect
# Target sequence (Q9NR56 whole entry, looked up): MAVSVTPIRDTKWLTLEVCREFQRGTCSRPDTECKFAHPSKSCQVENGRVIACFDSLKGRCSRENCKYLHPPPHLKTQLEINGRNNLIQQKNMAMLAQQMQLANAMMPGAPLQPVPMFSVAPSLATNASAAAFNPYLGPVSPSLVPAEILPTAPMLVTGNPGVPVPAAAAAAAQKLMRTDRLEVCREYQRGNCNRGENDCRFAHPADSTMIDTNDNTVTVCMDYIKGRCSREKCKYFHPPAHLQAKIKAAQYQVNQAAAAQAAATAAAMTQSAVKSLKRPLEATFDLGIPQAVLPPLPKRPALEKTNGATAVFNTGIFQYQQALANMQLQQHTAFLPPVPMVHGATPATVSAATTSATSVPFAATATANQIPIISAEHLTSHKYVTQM
#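 His-tagged MBNL1 binding to biotinylated (CUG)12 RNA was measured by TR-FRET using terbium anti-His antibody (0.055 ng/ul final) and streptavidin-XL665 (5 nM final). Compounds were titrated 92 nM to 58 uM; 60 min at room temperature.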
# Six1-Eya2 inh: qHTS Assay for Inhibitors of the Six1/Eya2 Interaction | AlphaScreen GST-Six1/His-Eya2 binding, biochemical; active compounds read low | activity change, % (test concentration not listed) | actives 0.56% (n = 360,000); in the data active = activity change below about -65%; inconclusive = mostly about -30% to -63%; note: % is set by controls: 0 for no effect and ±100 for the full control effect
#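 Homogeneous AlphaScreen proximity assay pairing GST-Six1 with His-tagged Eya2 (added as 5X mix: 250 nM and 500 nM) in 50 mM Tris pH 8.0, 300 mM NaCl, 1 mM TCEP. Glutathione donor and nickel acceptor beads; 1 h, 37 °C, dark.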
# CtBP-E1A blk: qHTS Assay for Inhibitors of the CtBP/E1A Interaction; AlphaScreen GST-E1A/His-CtBP binding, 1536-well; active compounds read low; activity change, % (test concentration not listed); CtBP / adenovirus E1A interaction (AlphaScreen); actives 0.49% (n = 340,000); in the data active = activity change below about -65%; inconclusive = mostly about -30% to -63%; note: % is set by controls: 0 for no effect and ±100 for the full control effect
#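 Protein mix (5X: 125 nM each GST-E1A, His-CtBP) was incubated with pinned compound 2 h at 37 deg C in dark, in 50 mM Tris pH 8.0 buffer with 300 mM NaCl. Glutathione donor and nickel acceptor beads followed; AlphaScreen signal read after 1 h.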
# Starred values were filed as active, the others as inactive; ? = inconclusive; · = no result shown; [ ] = dose if it differs, or a comment. Unless noted, calls come from the whole dose curve; as a rule, active = well fitted curve in the direction sought with a large enough effect; inconclusive = small, poorly fitted or top-dose-only effect, or another doubt; inactive = no such curve, though single readings can be large; an effect the other way counts as inactive or inconclusive.
SMILES,CBFb RUNX1 block,Gal4-VP16 FLuc,RORg inh,MBNL1-CUG inh,Six1-Eya2 inh,CtBP-E1A blk
C=CCn1c(SCC(=O)NC(=O)c2cccn2C)nc2ccccc2c1=O,-14.4%,-5.3%,0.7%,16.4%,-4.4,-15.8
COc1ccc2c(c1)CCc1sc(NC(=O)c3ccc(C)cc3)nc1-2,13.8%,1µM*,0.141µM*,-10.1%,7.6,10.1
C=CCn1c(C(CC)CC)nc2ccccc21,7.5%,-14.5%,6.31µM*,-9.2%,0.4,7.2
O=C(N/N=C/c1ccc([N+](=O)[O-])o1)c1sc2ccccc2c1Cl,-6.5%,3.16µM*,2.51µM*,?,?,·
N/C(Cc1ccc(Cl)cc1Cl)=N\OC(=O)c1cccs1,5.0%,?,12.6µM*,-8.8%,-2.2,10.1
O=C(c1ccc2c(c1)OCO2)N1CCc2ccccc2C1,-1.8%,3.5%,-18.3%,11.7%,3.8,2.6
Nc1ncnc2c1ncn2[C@H]1O[C@@H](CSCC[C@@H](N)C(=O)O)[C@H](O)[C@@H]1O,12.4%,·,·,·,·,·
Cc1[nH]n(-c2ccccc2)c(=O)c1/C=N/NC(=O)C(C)C,-21.2%,3.16µM*,6.31µM*,-1.7%,?,20.7
C(=N\NC(=Nc1ccccc1)c1ccccn1)/c1ccccn1,-1.1%,3.16µM*,3.16µM*,·,-26.9,-2.3
COC(=O)[C@@]12C[C@@H](CC(=O)NCc3ccccc3)C(=O)N(Cc3ccc4c(c3)OCO4)C1=CCC(C)(C)C2,·,·,·,·,-9.0,-2.9
COc1ccc(C(=O)N2CCC[C@@]3(CCN(C(=O)Nc4cccc(C#N)c4)C3)C2)cc1,·,-1.4%,-23.8%,·,·,·
C/C(=N\Nc1nc(C)cc(C)n1)c1ccc(N2CCOCC2)cc1,-6.8%,-4.6%,11.2µM*,0.6%,2.8,-0.7
COc1ccc(S(=O)(=O)N2CCCCCC2)cc1NC(=O)Cc1cccc(C(F)(F)F)c1,·,·,·,·,0.9,-1.5
COc1ccc(-c2nnc(NC(=O)c3ccc(S(=O)(=O)N4COCC4(C)C)cc3)o2)cc1,-20.9%,0.398µM*,0.224µM*,-12.4%,?,?
COc1ccc(/C(C)=N/Nc2nc3ccccc3nc2C)cc1OC,-18.0%,?,4.47µM*,20.2%,?,-19.2
O=C1CSC(=S)N1c1cccc(Cl)c1,·,-17.1%,-14.4%,3.9%,0.0,-8.8
CCc1ccc2[nH]c(=O)c(C3C(C#N)=C(N)Oc4c3ccc3cccnc43)cc2c1 (configuration not stated),-22.3%,-5.9%,?,?,?,-86.4*
C/C(=N\NC(=O)c1ccc(-c2ccccc2)cc1)c1ccco1,·,6.0%,-12.5%,6.9%,-0.3,-3.9
O=C(CN1CC(=O)Oc2ccccc21)OCC(=O)c1ccc(Br)cc1,·,·,·,·,-90.7*,-86.7*
O=Nc1ccc(NOC(=O)c2ccccc2Br)cc1,4.2%,?,?,·,12.3,-1.6
NNC(=O)c1cccc(COc2cccc(Br)c2)c1,-1.5%,?,12.6µM*,0.6%,0.3,-22.0
CCCCOc1ccc(Cc2n[nH]c(=S)n2N)cc1,6.5%,-8.8%,-1.6%[10 µM],·,-2.1,-0.6
CC(=O)c1ccc2c(c1)CCN2,·,·,·,·,9.7,-7.8
O=C(Nc1cccc(C(=O)N2CCCC2)c1)C1CCC1,·,·,·,·,-0.9,3.0
O=C(CNC(=O)c1ccc(Br)o1)NCc1ccccc1,·,-5.6%,1.5%,-2.9%,6.2,3.2
SMILES,CBFb RUNX1 block,Gal4-VP16 FLuc,RORg inh,MBNL1-CUG inh,Six1-Eya2 inh,CtBP-E1A blk
Cc1cccc(C(=O)OC(C)C(=O)N2CCN(Cc3ccccc3)CC2)c1 (configuration not stated),·,·,·,·,-5.1,2.5
O=C(CNC(=O)c1ccccc1F)NCCc1ccc(Cl)cc1,·,-7.4%,25.5%,1.6%,-3.9,4.4
CCCCn1c(N)c(N(CC(C)C)C(=O)Cc2ccc(S(=O)(=O)N3CCOCC3)s2)c(=O)[nH]c1=O,·,·,·,·,-1.8,3.0
COc1ccc(C(C)=O)cc1Cn1c(C)c(C(=O)NCc2ccc(C(C)C)cc2)sc1=O,·,·,·,·,-11.7,-4.9
COc1ccc(NC(=S)Nc2ccccc2)c(OC)c1,11.9%,?,12.6µM*,·,2.1,-10.4
COc1ccc(/C=C/C2=CC(C)(C)NC(=S)N2)cc1OC,-1.9%,-15.5%,3.16µM*,?,-11.5,-28.3
CC(C)(C)n1ncc2c(=O)n(CC(=O)NCc3ccccc3)cnc21,3.6%,?,10µM*,-14.1%,-3.1,3.9
COc1ccc(S(=O)(=O)Nc2ccc(Cc3ccncc3)cc2)cc1C,·,22.4µM*,31.8%,-5.9%,-0.3,-3.5
CCOC(=O)Nc1ccc2c(CN3CCN(S(=O)(=O)c4ccc(C(C)C)cc4)CC3)cc(=O)oc2c1,·,·,·,·,-2.1,7.7
CCOC(=O)C(Cc1ccccc1)NC(=O)CCc1nnc2ccc(N3CCCC3)nn12 (configuration not stated),·,3.9%,-10.1%,-0.7%,3.0,4.1
Nc1nonc1C(=O)N/N=C/c1ccc(-c2cccc([N+](=O)[O-])c2)o1,-0.3%,2.4%,-17.3%,?,-11.4,?
CC(C)c1ccc(/C=C2\SC(=S)N(CC(=O)NCCCN3CCOCC3)C2=O)cc1,·,-18.2%,-44.7%,?,-21.1,1.9
COc1cc(C2NC(=S)NC3=C2CCc2ccccc23)cc(OC)c1OC (configuration not stated),-6.2%,10µM*,5.62µM*,·,-11.6,-3.8
S=c1[nH]nc(COc2ccccc2)n1C1CCCCC1,1.3%,3.98µM*,1.78µM*,-6.0%,-10.8,-2.7
O=C1NC(c2ccccn2)Nc2sc3c(c21)CCC3 (configuration not stated),-10.7%,?,14.1µM*,?,-80.1*,-77.3*
Cc1nn(CCC(N)=S)c2nc(-c3cccs3)cc(C(F)(F)F)c12,-2.2%,6.31µM*,7.08µM*,-2.0%,-11.7,-10.3
CC(C)(C)OC(=O)C[C@H]1C/C=C\C[C@@H](CC(=O)N(CCO)Cc2ccccc2)C(=O)N[C@H](Cc2ccccc2)COC1=O,·,·,·,·,2.1,0.7
CN(C)c1ccc(C(=S)Nc2ccccc2)cc1,-20.1%,?,12.6µM*,58.1%,2.1,1.5
O=C(NC1CCCCCCC1)c1cc(F)c(F)cc1Cl,5.2%,-16.5%,43.1%,-0.9%,-0.6,-19.0

# Source: PubChem
